Measurements from the supplement of paper PMC12669032.
Values without a mark were called inactive.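 Rule for the calls: active = AUC reduced over 20% with Padj below 0.05 in at least 2 of 3 replicates; inactive = otherwise.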

Assays:
Roseburia intestinalis = test: growth AUC relative to DMSO control (median of replicates) (fraction); higher = more growth (less inhibition), active = hit call of the paper; settings: 20 µM; 24 h
In short: (§1)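 Gut bacterial monocultures were grown anaerobically at 37 °C in mGAM, starting at OD600 0.05, with 20 µM compound (1% DMSO) in round-bottom 96-well plates under pierced gas-permeable seals. OD600 was read hourly for 24 h. Area under the growth curve (minimum OD set to 0) was normalised to the plate median of DMSO controls, or to row and column medians on the industrial chemical plate. The value is the median of three biological replicates grown on separate days.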

Streptococcus salivarius = test: as above; settings: 20 µM; 24 h
In short: as §1

Compound	growth AUC (Roseburia intestinalis)	growth AUC (Streptococcus salivarius)
Cc1ccc(-c2c(Cl)nc(C#N)n2S(=O)(=O)N(C)C)cc1	0.995	0.956
O=C(O)CNCP(=O)(O)O	0.966	1.03
ClC1C(Cl)C(Cl)C(Cl)C(Cl)C1Cl (mixture of isomers)	1.02	0.974
O=C(Nc1ccccc1-c1ccc(Cl)cc1)c1cccnc1Cl	1.01	1.01
CC(C)(C)[C@@H](O)[C@H](Oc1ccc(Cl)cc1)n1cncn1	1.08	1.04
CC(COc1ccc(Oc2ccccc2)cc1)Oc1ccccn1 (centres undefined)	0.94	1.01
CCC(C)(NC(=O)c1cc(Cl)c(C)c(Cl)c1)C(=O)CCl (centres undefined)	0.964	0.945
O=C(O)c1ccc(Cl)nc1	1.16	0.973
Clc1ccc(Cl)cc1	1.01	1.02
Cl.NC1=NCCN1Cc1ccc(Cl)nc1	0.963	1.01
CCC(=O)Nc1ccc(Cl)c(Cl)c1	0.917	0.973
COC(=O)COc1ccc(Cl)cc1Cl	0.943	0.937
OC[C@@H](O)[C@H]1O[C@@H]2O[C@H](C(Cl)(Cl)Cl)O[C@@H]2[C@H]1O (mixture of isomers)	0.967	1.01
CC(C)CC(C)c1sccc1NC(=O)c1cn(C)nc1C(F)(F)F (centres undefined)	0.998	0.984
CCOc1cc(C(C)(C)C)ccc1C1COC(c2c(F)cccc2F)=N1 (centres undefined)	0.948	1.02
COc1cccc(C(=O)NN(C(=O)c2cc(C)cc(C)c2)C(C)(C)C)c1C	0.985	0.966
c1ccc2c(c1)-c1cccc3cccc-2c13	0.956	0.972
C=C/C=C/CC1=C(C)C(OC(=O)[C@@H]2C(/C=C(\C)C(=O)OC)C2(C)C)CC1=O.C=C/C=C/CC1=C(C)[C@@H](OC(=O)[C@@H]2C(C=C(C)C)C2(C)C)CC1=O (some centres undefined)	1.02	0.947
CC(C)(C)C(=O)C(Oc1ccc(Cl)cc1)n1cncn1 (centres undefined)	1.03	1.01
CC(C)=CC1C(C(=O)OCN2C(=O)C3=C(CCCC3)C2=O)C1(C)C (centres undefined)	0.988	1.01
CCOP(=O)(OCC)Oc1ccc(S(C)(=O)=O)cc1	0.974	1.02
Cc1ccc(NC(=O)N(C)C)cc1Cl	1.02	1.02
